From PubChem BioAssay (EPA / NIEHS) come the findings set out here.

A word on the AC50: it is the concentration giving half of the maximal activity seen.

A structure can be active in one record and inactive in another. Active and inactive are the calls of the source. The calls were made as follows: active = hit-call score of the fitted dose curve at least 0.9, where 1 is the maximum; inactive = score below 0.9.

This assay in a line: ATG_PXRE_CIS: Attagene CIS-FACTORIAL HepG2 Assay for human Pregnane X Receptor Element (PXRE) (AID 2282957). Particulars: HepG2 Attagene CIS-FACTORIAL PXRE reporter, mRNA; actives raise or lower the signal. How it is done: ATG_CIS is a cell-based, multiplexed-readout assay that uses HepG2, a human liver cell line, with measurements taken at 24 hours after chemical dosing in a 24-well plate.ATG_PXRE_CIS is one of 52 assay component(s) measured or calculated from the ATG_CIS assay. It is designed to make measurements of mRNA induction, a form of inducible reporter, as detected with fluorescence intensity signals by Reverse transcription polymerase chain reaction (RT-PCR) and Capillary electrophoresis technology.Data from the assay component ATG_PXRE_CIS was analyzed into 1 assay endpoint. This assay endpoint, ATG_PXRE_CIS, was analyzed with bidirectional fitting relative to DMSO as the negative control and baseline of activity. Using a type of inducible reporter, measures of mRNA for gain or loss-of-signal activity can be used to understand the reporter gene at the transcription factor-level as they relate to the gene NR1I2. Furthermore, this assay endpoint can be referred to as a primary readout, because this assay has produced multiple assay endpoints where this one serves a reporter gene function. To generalize the intended target to other relatable targets, this assay endpoint is annotated to the nuclear receptor intended target family, where the subfamily is non-steroidal.
Human liver HepG2 cells are transiently transfected with multiple reporter transcription units (MRTUs) in 6-well plates using FuGene 6 reagent (Roche; 3 ml FuGene/1 mg DNA). The MRTU constructs are regulated by a cis-regulating element (promoter). […] A major difference between the CIS and TRANS system is that in CIS activities of endogenous TFs are measured, whereas the TRANS assay evaluates changes in activities of exogenous, chimeric NR-Gal4 proteins. […] At the end of 24 hour incubation, total RNA was isolated using TriZol reagent (Invitrogen). The isolated RNA is then reverse-transcribed using oligo(dT) primer and Mo-MLV reverse transcriptase (Invitrogen) with DNAse I (Ambion) treatment for 30 min. The one-tenth of the produced cDNA was amplified by PCR using Taq DNA polymerase (Invitrogen) and two reporter sequence-specific primers. The PCR products were fluorescently labeled by primer extension with 6-arboxyfluorescein (6-FAM) 5'-labeled reporter sequence-specific primer (2 min at 95 C, 20 s at 68 C and 10 min at 72 C) and these products were digested with 5U of HpaI (New England Biolabs) for 2h at 37 C. The fragments were purified using Qiaquick PCR columns (Qiagen), analyzed on an ABI 3130xL genetic analyzer (Applied Biosystems) with peak positions identified by using a set of X-rhodamine (ROX)-labeled MapMarker1000 molecular weight standards (BioVentures). The raw capillary electrophoresis data was processed using Attagraph software (Attagene).
In the case of `COC(=O)CCC(F)(F)C(F)(F)C(F)(F)C(F)(F)F`, the compound was called inactive.
On to `FC(F)(F)C(F)(F)C(F)(F)CI`, for which the outcome was inactive.
In the case of `CC(CCl)OP(=O)(OC(C)CCl)OC(C)CCl` (stereo not given), the AC50 was 3.53 µM (active).
As to `FC(F)(F)C(F)(F)C(F)(F)C(F)(F)C(F)(F)C(F)(F)C(F)(F)I`, the call was inactive.
Regarding `OCCCC(F)(F)C(F)(F)C(F)(F)C(F)(F)C(F)(F)C(F)(F)C(F)(F)F`, the concentration at half-maximal activity (AC50) is 79.6 µM (active) and the outcome was inactive.
On to `O=C(O)C(F)(OC(F)(F)C(F)(OC(F)(F)C(F)(F)C(F)(F)F)C(F)(F)F)C(F)(F)F` (stereo not given), for which the result was inactive.
`CCCCOCCOCCOC(=O)CCCCC(=O)OCCOCCOCCCC`: the AC50 was 26.9 µM (active).
On to `CC(C)(C)C(=O)CC(=O)C(F)(F)C(F)(F)C(F)(F)F`, for which the compound was classed as inactive.
Take `OC[C@@H](O)[C@@H](O)[C@H](O)[C@@H](O)CO`: the AC50 is 26.3 µM (active) and the outcome was inactive.
On to `N=C(N)C(F)(F)C(F)(F)C(F)(F)C(F)(F)C(F)(F)C(F)(F)C(F)(F)F`, for which the outcome was inactive.
For `CC/C=C\CCOC(=O)c1ccccc1`, the compound was classed as inactive.
On to `[Co]`, for which the AC50 was 13.8 µM (active).
As for `CCCCCCS`, the outcome was inactive.
On the same count and under the same terms, with `CCCCCCCCC(F)(F)C(F)(F)C(F)(F)C(F)(F)C(F)(F)C(F)(F)F` the entry was “inactive”.
As to `C(=C(c1ccccc1)c1ccccc1)c1ccccc1`, the concentration at half-maximal activity (AC50) is 4.4 µM (active).
In the case of `CS(C)(=O)=O`, the AC50 is 4.43 µM (active).
As for `O=C(O)C(F)(F)C(F)(F)OC(F)(F)F`, the compound was classed as inactive.
As to `CCCCCCCCCCCCCCCC[N+](C)(C)Cc1ccccc1`, the compound was classed as inactive.
On to `O[Si](c1ccccc1)(c1ccccc1)c1ccccc1`, for which the AC50 was 0.897 µM (active).
Regarding `O=C(CC(=O)C(F)(F)C(F)(F)F)C(F)(F)F`, the AC50 is 76.4 µM (active) and the compound was classed as inactive.
Consider `CCc1c(Br)c(Br)c(Br)c(Br)c1Br`, for which the AC50 was 8.3 µM (active).
Turning to `O=S(=O)(OCCOC(F)(F)F)C(F)(F)F`, the outcome was inactive.
On to `Cc1ccc(S(=O)(=O)OCC(F)(F)C(F)(F)C(F)(F)C(F)(F)C(F)(F)C(F)F)cc1`, for which the AC50 is 1.95 µM (active).
Same read-out and setting: then `CC(=O)Nc1ccc(N=Nc2cc(C)ccc2O)cc1`, with 19.5 µM (active).
As to `COC(OC(C)=O)c1ccccc1` (stereo not given), the call was inactive.
On to `O=S(=O)(OCC(F)F)C(F)(F)F`, for which the compound was classed as inactive.
On to `CCC(=O)OCCc1ccccc1`, for which the call was inactive.
Regarding `CCN(Cc1cccc(S(=O)(=O)O)c1)c1ccc(C(=C2C=CC(=[N+](CC)Cc3cccc(S(=O)(=O)O)c3)C=C2)c2ccc(O)cc2S(=O)(=O)[O-])cc1`, the outcome was inactive.
In the case of `CC(C)(C)c1ccc(OC2CCCCC2O)cc1` (stereo not given), the AC50 was 1.73 µM (active).
The same measure, in the same setting: with `Nc1ccc(Oc2cccc(Oc3ccc(N)cc3)c2)cc1` the figure was 25.7 µM (active).
In the case of `OCC(F)(F)C(F)(F)C(F)(F)C(F)F`, the compound was classed as inactive.
For `O=C(Cl)C(F)(F)C(F)(F)C(F)(F)C(F)(F)C(F)(F)C(F)(F)C(F)(F)C(F)(F)F`, the AC50 was 8.97 µM (active).
For the compound `O=C(O)C(F)(F)C(F)(F)C(F)(F)C(F)(F)F`, the result was inactive.
Turning to `COC(=O)C1CCC(C(=O)OC)CC1` (stereo not given), the compound was called inactive.
Turning to `CCCCCCC(C)OC(=O)CCCCC(=O)OC(C)CCCCCC` (stereo not given), the AC50 is 12.8 µM (active).
Take `C#C[C@]1(O)CC[C@H]2[C@@H]3CCc4cc(OC)ccc4[C@H]3CC[C@@]21C`: the AC50 was 5.32 µM (active).
Turning to `CC(C)OC(=O)c1ccccc1C(=O)OC(C)C`, the AC50 is 3.7 µM (active).
